Records with an inconclusive call do not appear. Entries that show only a call come without a potency. A number with no mark means an inactive call. Activity calls are given as the source filed them. The call rests on the fitted dose curve; in most records, active means well fitted cell-killing curve with a large enough effect; inconclusive means small, poorly fitted or top-dose-only effect, or effect the other way; inactive means no such curve, though single readings can be large or run the other way.
Potency means the concentration at half of the fitted maximal effect.

The nature of the test: Viability qHTS for spleen associated tyrosine kinase inhibitor (SYKi) naive MV4-11 cells (AID 1963823). Further: nearly all actives have a fitted effect of over 40% in size. Particulars: MV4-11 AML viability, CellTiter-Glo luminescence, 72 h; series mostly up to 45 µM. The gist of the method: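 Cells: MV4-11, SYK inhibitor naive, 500 per well. Treatment: library compounds, 72 hr, 37 C, 5% CO2. Read-out: CellTiter-Glo luminescence after 10 min RT.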
With `CO[C@H]1O[C@@H]2O[C@]3(C)CC[C@H]4[C@H](C)CC[C@@H]([C@H]1C)[C@@]24OO3`, the Potency is 1.84 µM (active).

In the case of `CNCCC=C1c2ccccc2CCc2ccccc21`, the Potency is 11.6 µM (active).

With `CC(C)(O)c1ccc2c(c1)C(=O)C[C@H]1[C@](C)(C(=O)O)CCC[C@]21C`, the Potency entry was “inactive”.

On to `COc1cc(N)c(Cl)cc1C(=O)NC[C@@H]1CCN2CCC[C@@H]12`, for which the Potency result is “inactive”.

For `CO/N=C(/C(=O)N[C@@H]1C(=O)N2C(C(=O)O)=C(CSC(=O)c3ccco3)CS[C@H]12)c1csc(N)n1`, the Potency entry was “inactive”.

`O=C(O[C@@H]1O[C@H](CO)[C@@H](O)[C@H](O)[C@H]1O)c1c(O)cc(O)cc1/C=C/c1ccccc1`: the Potency entry was “inactive”.

In the case of `O=c1c2cccnc2n(-c2cccc([N+](=O)[O-])c2)c(=O)n1Cc1ccncc1`, the Potency entry was “inactive”.

With `Cc1cnc(NC(=O)Nc2cc(Br)c(C)cc2OCC2CNCCO2)cn1` (configuration not stated), the Potency is 0.731 µM (active).

Turning to `COC(=O)C12C(=O)C(C)=C(O)C1(C)C(C)=CC1C3(CO)CCC(O)C(C)(C)C3CCC12C` (configuration not stated), the Potency entry is “inactive”.

With `CC(=O)/C=C/[C@H]1[C@](C)(O)[C@@H](O)[C@H](O)C2C(C)(C)CCC[C@@]21C` (some centres not stated), the Potency result is “inactive”.

As to `C=C[C@H]1[C@H](O[C@@H]2O[C@H](CO)[C@@H](O)[C@H](O)[C@H]2O)OC=C(C(=O)OC)[C@H]1CCO`, the Potency entry was “inactive”.

Consider `CCc1c(CC(N)=O)c2cc(OCCCP(=O)(O)O)ccc2n1Cc1ccccc1`, for which the Potency result is “inactive”.

As for `COc1c2ccoc2cc2oc(CO[C@@H]3O[C@H](CO)[C@@H](O)[C@H](O)[C@H]3O)cc(=O)c12`, the Potency result was “inactive”.

On to `CC(=O)O[C@H]1C[C@@H](O)C(C)(C)C2C[C@@H](OC(C)=O)[C@]3(C)C(CC[C@@]4(C)[C@H](c5ccoc5)OC(=O)[C@H]5O[C@]543)[C@]21C` (some centres not stated), for which the Potency result is “inactive”.

`CS(=O)(=O)NCC1CCC(Nc2nc3c(s2)CCSc2ccccc2-3)CC1` (configuration not stated): the Potency is 2.31 µM (active).

Regarding `CC1(C)[C@@H](O[C@H]2O[C@H](C(=O)O)[C@@H](O)[C@H](O)[C@H]2O[C@@H]2O[C@H](C(=O)O)[C@@H](O)[C@H](O)[C@H]2O)CC[C@]2(C)[C@H]3C(=O)C=C4[C@@H]5C[C@@](C)(C(=O)O)CC[C@]5(C)CC[C@@]4(C)[C@]3(C)CC[C@@H]12`, the Potency result is “inactive”.

As for `COc1cc(/C=C/C(=O)O[C@H]2[C@H](O)[C@@H](CO)O[C@@]2(CO)O[C@H]2O[C@H](CO)[C@@H](O)[C@H](O)[C@H]2O)ccc1O`, the Potency result is “inactive”.

As to `C=C1C(=O)O[C@@H]2C3=C(C)CCC[C@]3(C)CC[C@@]12O`, the Potency is 1.64 µM (active).

For `CC(/C=C/C1=CC2=CC(=O)C(C)(O)C(O)C2=CO1)=C\C(C)CCO` (configuration not stated), the Potency entry was “inactive”.

For `Nc1nccn2c(C3CCC(C(=O)O)CC3)nc(-c3cc4cccc(Cl)c4[nH]3)c12` (configuration not stated), the Potency was 0.934 µM (active).

`COc1cc(CCC2=NN=C(NC(=O)c3ccc(N4C[C@@H](C)N[C@@H](C)C4)cc3)C2)cc(OC)c1`: the Potency is 0.461 µM (active).

For `O=C1C[C@]23C=CCN4CCC5c6cc7c(cc6N1[C@@]5(CC2)C43)OCO7` (some centres not stated), the Potency is 10.1 µM (active).

For `Cc1cc2c(N3CCCC3)nc(N3CCCC3)nc2n1C`, the Potency is 8.2 µM (active).

On to `OC[C@H]1O[C@@H](OC(CCCCc2ccc(O)cc2)CCc2ccc(O)cc2)[C@H](O)[C@@H](O)[C@@H]1O` (some centres not stated), for which the Potency result was “inactive”.

Take `COc1ccc(CC(NC(C)=O)C(=O)O)cc1` (configuration not stated): the Potency result was “inactive”.

Consider `C=C[C@@]12COC(=O)C(=C)C1[C@@H](O)[C@H](C(=C)C(=O)OC)[C@@H](OC(=O)C(=C)CO)C2` (some centres not stated), for which the Potency is 1.78 µM (active).

For the compound `COc1cc2c(cc1O)CC[C@@H]1[C@@H]2CC[C@]2(C)[C@@H](O)CC[C@@H]12`, the Potency was 0.833 µM (active).

Consider `C[C@@H]1O[C@@H](O[C@@H]2[C@@H](O)[C@H](O[C@H]3CC[C@@]4(C)C(CC[C@]5(C)C4CC=C4[C@@H]6CC(C)(C)CC[C@]6(C(=O)O[C@@H]6O[C@H](CO)[C@@H](O)[C@H](O)[C@H]6O)CC[C@]45C)C3(C)C)O[C@H](C(=O)O)[C@H]2O)[C@H](O)[C@H](O)[C@H]1O` (some centres not stated), for which the viability (% of control) is 80.6% [at 9.25 µM].

With `CC(=O)N[C@H]1CCN(c2ccc(C3=NOC(CN[S+](=O)([O-])C(C)C)C3)cc2F)C1` (some centres not stated), the Potency entry was “inactive”.

Take `CC(/C=C/C1(O)C(C)CC(O)CC1(C)C)OC1OC(CO)C(O)C(O)C1O` (configuration not stated): the Potency entry was “inactive”.

On to `Cn1c(=O)c2nc(/C=C/c3cccc(Cl)c3)n(C)c2n(C)c1=O`, for which the Potency result was “inactive”.

Turning to `C[C@@H]1CC[C@]2(C(=O)O[C@@H]3O[C@H](CO)[C@@H](O)[C@H](O)[C@H]3O)CC[C@]3(C)C(=CCC4[C@@]5(C)C[C@@H](O)[C@H](O)C(C)(C)C5CC[C@]43C)C2[C@]1(C)O` (some centres not stated), the Potency entry was “inactive”.

For the origin of these results see PubChem BioAssay (NCATS).
